The source of these data is PubChem BioAssay (NCI).

Test in all cases: NCI-60 one-dose screen, 48 h (100 = growth as untreated, 0 = no growth, -100 = all killed)
One assay has as its system NCI-H226 lung. The following applies: 10 µM.
In another assay the test system is NCI-H322M lung. As to conditions: 10 µM.
The next assay has as its system HOP-62 NSCLC. As to conditions: 10 µM.
The subject of a further assay is NCI-H460 lung. The following applies: 10 µM.
For a further assay, the system named is NCI-H522 lung. As to conditions: 10 µM.
The subject of the next assay is COLO 205 colon. The following applies: 10 µM.
The test system of the next assay is DU-145 prostate. The following applies: 10 µM.
The subject of a further assay is K-562 leukemia. As to conditions: 10 µM.
The next assay concerns SF-539 CNS. As to conditions: 10 µM.
The next assay deals with M14 melanoma. The following applies: 10 µM.
The next assay has as its system HCT-15 colon. As to conditions: 10 µM.
In a further assay the test system is HT29 colon. The following applies: 10 µM.
The next assay has as its system SNB-75 CNS. As to conditions: 10 µM.
The next assay deals with SNB-19 CNS. The following applies: 10 µM.
For another assay, the system named is LOX IMVI melanoma. The following applies: 10 µM.
The next assay deals with MOLT-4 leukemia. The following applies: 10 µM.
The subject of a further assay is SR leukemia. As to conditions: 10 µM.
A further assay has as its system RPMI-8226 leukemia. The following applies: 10 µM.
In the next assay the test system is SK-OV-3 ovarian. As to conditions: 10 µM.
The next assay relates to MDA-MB-468 breast. The following applies: 10 µM unless noted.

The panel holds about 83,000 compounds, 20% with a hit somewhere; the sample as a whole holds those more often.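 Values shown are percent growth following 48 h exposure of cells in 96-well plates to a single concentration of compound; below 10 was considered active.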 Unmarked numbers belong to inactive results. Activity calls are given as the source filed them.

With `COc1ccc(Cc2nn(CC(=O)N/N=C/c3ccc([N+](=O)[O-])cc3)c(=O)c3c(C)noc23)cc1`, the growth in the assay with NCI-H226 lung was 70.6%; in the assay with NCI-H322M lung it was 78.6%; in the assay on HOP-62 NSCLC it was 39.6%; in the assay on NCI-H460 lung, 16.6%; in the assay with NCI-H522 lung it was 76.1%; in the assay with COLO 205 colon, 82.9%. Further, the growth in the assay with DU-145 prostate was 88.4%; in the assay with K-562 leukemia it was 88.4%; with SF-539 CNS it was 34%; in the assay with M14 melanoma, 70.1%; in the assay with HCT-15 colon, 83.7%; with HT29 colon, 96.2%. For the same compound, the growth was 99.8% in the assay with SNB-75 CNS; 59.6% in the assay on SNB-19 CNS; 26.4% in the assay on LOX IMVI melanoma; 90.2% in the assay with MOLT-4 leukemia; 93.2% in the assay with SR leukemia; 81.5% with RPMI-8226 leukemia. Besides, the growth is 103% in the assay with SK-OV-3 ovarian and 53.1% in the assay on MDA-MB-468 breast.
As to `Cn1cc(/C=C(/SS/C(=C/c2cn(C)c3cccc(C(=O)O)c23)C(=O)O)C(=O)O)c2c(C(=O)O)cccc21`, the growth was 97.7% in the assay on NCI-H226 lung; 102% with NCI-H322M lung; 103% with HOP-62 NSCLC; 110% in the assay on NCI-H460 lung; 92.6% in the assay on NCI-H522 lung; 112% in the assay on COLO 205 colon. Moreover, the growth in the assay on DU-145 prostate was 104%; with K-562 leukemia, 87.4%; with SF-539 CNS, 98.5%; in the assay with M14 melanoma, 115%; in the assay on HCT-15 colon, 99.4%; with HT29 colon it was 107%. Moreover, the growth was 88.8% in the assay with SNB-75 CNS; 102% in the assay on SNB-19 CNS; 48.9% in the assay on LOX IMVI melanoma; 111% with MOLT-4 leukemia; 98.7% in the assay on SR leukemia; 105% in the assay with RPMI-8226 leukemia. In addition, the growth with SK-OV-3 ovarian was 114%; in the assay on MDA-MB-468 breast it was 103%.
Take `O=C(CBr)c1ccc(OC(=O)c2ccccc2)cc1`: the growth in the assay on MDA-MB-468 breast was 116%.
As to `O=C1NC(=S)S/C1=C\c1cn(-c2ccccc2)nc1-c1ccc([N+](=O)[O-])cc1`, the growth is 13.2% in the assay on NCI-H226 lung; 30.5% with NCI-H322M lung; 19.4% in the assay with HOP-62 NSCLC; 9.76% (active) in the assay on NCI-H460 lung; -4.14% (active) in the assay on NCI-H522 lung; 11.7% with COLO 205 colon. For the same compound, the growth with DU-145 prostate is 36.9%; in the assay on K-562 leukemia, 16.5%; with SF-539 CNS it was 21%; with M14 melanoma, 20.5%; in the assay with HCT-15 colon it was 10.4%; in the assay on HT29 colon, 15.1%. The growth with SNB-75 CNS is 34.5%; in the assay on SNB-19 CNS, 18.7%; in the assay with LOX IMVI melanoma, 29.1%; with MOLT-4 leukemia, 17%; with SR leukemia it was 24.5%; with RPMI-8226 leukemia, 2.45% (active). For the same compound, the growth with SK-OV-3 ovarian is 6% (active); in the assay with MDA-MB-468 breast, -8.61% (active).
